As usually defined, the inhibition is the drop in the measured response relative to a control, in per cent.

“And” between values parts separate entries of the source, which are not always exact repeats. Equal values may be shown once. Records with an inconclusive call do not appear. The source made the active and inactive calls.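 The calls were made as follows, unless noted: active = response below a set limit, under 55% cells CD8-positive and vesicle-bound, and CD8 cells' 90th-percentile brightness under 279; inactive = the rest.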

A short description of assay [1]: rapamycin-like changes in RPL19A-GFP expression – cell-based, S. cerevisiae, multiplex flow cytometry, primary screen (AID 1862; in the data active = percent of DMSO control GFP below about 86%;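 also: lower values mimic rapamycin by blocking the RPL19A rise seen in DMSO cells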). The note with it: S. cerevisiae RPL19A-GFP strain, flow cytometry fluorescence, 3 h; at 10 µM; stronger effect = lower value. In general terms: A flow cytometer gives signals particle by particle.
A short description of assay [2]: TOR pathway GLN3 branch reporter MEP2-GFP changes – S. cerevisiae, multiplex flow cytometry, primary screen (AID 1867;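 active = GFP response, as percent of the DMSO control, above the screen-wide mean plus 3 SD, about 139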;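 also: median GFP channel fluorescence of barcode-gated MEP2-GFP cells measured by flow cytometry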). The note with it: S. cerevisiae MEP2-GFP strain, 3 h, at 10 µM, stronger effect = higher value, 100% means same as DMSO wells.
The nature of assay [3]: TOR pathway RTG branch CIT2 reporter changes – S. cerevisiae, GFP fusion, multiplex flow cytometry, primary screen (AID 1870;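 active = percent response above a set limit, the screen-wide mean plus 3 SD, cut at about 130% in these data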;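 also: barcoded CIT2-GFP strain pooled with four other GFP strains with rapamycin as positive control; median GFP fluorescence per well over plate mean of DMSO wells so 100% = DMSO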). To be noted: S. cerevisiae CIT2-GFP expression, 3 h, at 10 µM, stronger effect = higher value.
The nature of assay [4]: TOR pathway LAP4-GFP level changes – S. cerevisiae, multiplex flow cytometry, primary screen (AID 1873;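 active = GFP signal, as percent of the solvent control, above the screen mean plus 3 SD, about 149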). To be noted: S. cerevisiae LAP4-GFP expression, 3 h, at 10 µM, stronger effect = higher value.
A short description of assay [5]: yeast AGP1-GFP level changes, GLN3 branch – cell-based, multiplex flow cytometry, S. cerevisiae, primary screen (AID 1887;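 active = GFP signal above the screen-wide mean plus 3 SD, that is over about 124.5% of the solvent control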;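 also: AGP1-GFP fusion strain of S. cerevisiae within a five-strain barcoded multiplex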). The note with it: 3 h, at 10 µM, stronger effect = higher value.
Assay [6] in a line: reduced mouse 2C T cell binding to pMHC/ICAM-1 vesicles – MLPCN validation set, flow cytometry, LFA-1/ICAM-1 modulator project, pilot screen (AID 2523).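 As to vesicle binding response: mean PE anti-B7-1 fluorescence of CD8+ cells relative to row control; 100% = QL9-loaded vesicles with DMSO vehicle in the same plate row.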 To be noted: 2C mouse CD8+ T cells, at 7 µM, stronger effect = lower value; double positive events: measured here: CD8+/vesicle+ event percentage.
The target in assay [7] is Integrin beta-1 (Homo sapiens) + Integrin alpha-4 (Homo sapiens) (UniProt P13612+P05556). Briefly: alpha4beta1 integrin LIBS antibody binding reduction – U937 cells, HUTS-21 mAb, flow cytometry, validation set, VLA-4 allosteric modulator project, pilot screen (AID 2674;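 active = inhibition above 50%, about 3 SD of the validation set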;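 also: antibody binding induced by the VLA-4 ligand LDV present at three times its Kd; 0% = LDV ligand with antibody and no compound and 100% = antibody without LDV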). To be noted: HUTS-21 LIBS mAb binding, at 6.7 µM, stronger effect = higher value, binding induced by LDV ligand.

Assay [8] in a line: calorie-restriction mimetic ROS inhibitors, yeast – validation compound set, pilot screen (AID 2706;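 active = superoxide response below 65% of plate, a cut near 3 SD across the whole screen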;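 also: yeast exposed to compound for one week at 30 degrees C before staining; 100% = mean of all compound wells on the same plate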). To be noted: S. cerevisiae aging, superoxide DHE fluorescence; at 10 µM; stronger effect = lower value.
Assay [9] deals with Beta-adrenergic receptor kinase 1 (Homo sapiens) (UniProt P25098). Nature of the assay: GRK2 binders displacing RNA aptamer, biochemical, validation, human GRK2, bead flow cytometry (AID 488806;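 active = aptamer binding inhibition above 30%, about 3 SD of noise from non-fluorescent compounds; inactive = inhibition at or below 30%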). The note with it: bead-bound GRK2, FAM-aptamer displacement, at 10 µM, stronger effect = higher value.
The target of assay [10] is Beta-2 adrenergic receptor (Homo sapiens) (UniProt P07550). Nature of the assay: agonist-induced loss of surface beta2AR – cell-based, FAP fluorogen, flow cytometry, validation set, pilot screen (AID 504459;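 active = percent response above 42, roughly 3 SD of non-fluorescent test compounds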;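 also: agonist-driven loss of surface beta2AR via internalization measured by FAP dye flow cytometry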). The note with it: Am2.2-beta2AR cells, at 10 µM, stronger effect = higher value.
Assay [11] concerns the target AP-2 complex subunit beta (Homo sapiens) (UniProt P63010). Briefly: beta-arrestin/AP2 interaction blockers – biochemical, validation set, GST-AP2 beads, flow cytometry, pilot screen (AID 504541;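 active = inhibition above 54%, about 3 SD of non-fluorescent compounds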;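 also: AP2 carries R879A mutation and is captured from E. coli lysate; bead-bound FITC arrestin peptide fluorescence measuring arrestin peptide binding to AP2; 0% = DMSO wells and 100% = excess unlabeled arrestin peptide control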). To be noted: FITC arrestin peptide, at 10 µM, stronger effect = higher value, AP2 beta2 appendage fragment, R879A mutant.
A short description of assay [12]: cytosolic pH regulators acting via V-ATPase – S. cerevisiae, pHLuorin, HTS validation (AID 504600; in the data active = response above about 15%;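 also: plate controls were DMSO for no effect and reference compound for full effect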). To be noted: V-ATPase proton transport, at 10 µM, stronger effect = higher value.
The test system of assay [13] is anti-desmoglein-3 scFv antibody binding to human DSG3. Briefly: blockers of pathogenic pemphigus antibody–desmoglein-3 binding – biochemical, validation compound set, bead-based, flow cytometry, pilot screen (AID 588368;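 active = binding below the plate cutoff, the plate median minus 3 SD, with a reading above zero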;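 also: signal is the median channel fluorescence of bead-bound GFP antibody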). To be noted: Protein G beads, DSG3-Fc, scFv-GFP binding, at 10 µM, stronger effect = lower value.
Assay [14] is described as follows: Nile Red efflux blockade in pump-expressing yeast – validation compound set, multiplex, phenotypic, pilot screen (AID 588506;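 active = efflux inhibition above 0.42, the validation set average plus 4 SD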;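 also: Nile Red retained in cells so higher fluorescence means more efflux inhibition; 0 = negative control wells and 1 = enniatin B 25 µM full block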). To be noted: S. cerevisiae pump-expressing triplex, Nile Red efflux flow cytometry; at 10 µM; stronger effect = higher value; the pumps come from Candida albicans.
Assay [15] deals with ATP-binding cassette sub-family B member 6 (Homo sapiens) (UniProt Q9NP58). Briefly: blockers of ABCB6-driven porphyrin uptake – K562-ABCB6 cells, flow cytometry, validation set, pilot screen (AID 588550;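 active = inhibition above the screen-wide mean plus 3 SD, about 51%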;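 also: 0% = DMSO wells and 100% = benzethonium chloride 70 µM positive control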). To be noted: K562-ABCB6 porphyrin accumulation, 1 h, at 10 µM, stronger effect = higher value.
Assay [16] is described as follows: AML differentiation inducers, ER-HoxA9 marrow cells – cell-based, GFP/MAC1 double positive, flow cytometry, validation set, primary screen (AID 588685;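 active = differentiation response of at least 50%, scaled between solvent and reference control, from cells with both markers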;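 also: compound exposure lasts four days before antibody staining and flow analysis; 0% = DMSO wells and 100% = 5 µM fulvestrant positive control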). The note with it: stronger effect = higher value, normalized: vehicle 0, fulvestrant 100.

Chain of Beta-adrenergic receptor kinase 1 (Homo sapiens) (P25098 whole entry, looked up): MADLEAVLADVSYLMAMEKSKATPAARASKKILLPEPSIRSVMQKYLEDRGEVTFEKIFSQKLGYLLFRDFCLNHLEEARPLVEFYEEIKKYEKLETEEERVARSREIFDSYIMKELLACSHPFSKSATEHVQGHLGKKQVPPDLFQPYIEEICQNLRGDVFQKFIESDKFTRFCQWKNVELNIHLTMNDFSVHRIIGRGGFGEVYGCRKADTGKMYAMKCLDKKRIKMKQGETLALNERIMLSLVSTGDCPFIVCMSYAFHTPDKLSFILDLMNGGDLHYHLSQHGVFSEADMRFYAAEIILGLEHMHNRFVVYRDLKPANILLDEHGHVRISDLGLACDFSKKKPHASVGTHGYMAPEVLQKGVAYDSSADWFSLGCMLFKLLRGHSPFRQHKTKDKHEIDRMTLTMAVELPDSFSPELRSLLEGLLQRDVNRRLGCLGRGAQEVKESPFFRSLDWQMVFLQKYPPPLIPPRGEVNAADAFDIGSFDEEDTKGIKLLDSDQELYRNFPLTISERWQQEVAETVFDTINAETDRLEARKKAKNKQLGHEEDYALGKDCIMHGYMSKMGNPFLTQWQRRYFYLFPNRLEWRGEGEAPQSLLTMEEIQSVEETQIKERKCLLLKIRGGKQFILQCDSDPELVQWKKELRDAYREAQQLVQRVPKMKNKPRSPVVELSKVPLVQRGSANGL
Chain of Integrin beta-1 (Homo sapiens) + Integrin alpha-4 (Homo sapiens) (P05556 whole entry, looked up): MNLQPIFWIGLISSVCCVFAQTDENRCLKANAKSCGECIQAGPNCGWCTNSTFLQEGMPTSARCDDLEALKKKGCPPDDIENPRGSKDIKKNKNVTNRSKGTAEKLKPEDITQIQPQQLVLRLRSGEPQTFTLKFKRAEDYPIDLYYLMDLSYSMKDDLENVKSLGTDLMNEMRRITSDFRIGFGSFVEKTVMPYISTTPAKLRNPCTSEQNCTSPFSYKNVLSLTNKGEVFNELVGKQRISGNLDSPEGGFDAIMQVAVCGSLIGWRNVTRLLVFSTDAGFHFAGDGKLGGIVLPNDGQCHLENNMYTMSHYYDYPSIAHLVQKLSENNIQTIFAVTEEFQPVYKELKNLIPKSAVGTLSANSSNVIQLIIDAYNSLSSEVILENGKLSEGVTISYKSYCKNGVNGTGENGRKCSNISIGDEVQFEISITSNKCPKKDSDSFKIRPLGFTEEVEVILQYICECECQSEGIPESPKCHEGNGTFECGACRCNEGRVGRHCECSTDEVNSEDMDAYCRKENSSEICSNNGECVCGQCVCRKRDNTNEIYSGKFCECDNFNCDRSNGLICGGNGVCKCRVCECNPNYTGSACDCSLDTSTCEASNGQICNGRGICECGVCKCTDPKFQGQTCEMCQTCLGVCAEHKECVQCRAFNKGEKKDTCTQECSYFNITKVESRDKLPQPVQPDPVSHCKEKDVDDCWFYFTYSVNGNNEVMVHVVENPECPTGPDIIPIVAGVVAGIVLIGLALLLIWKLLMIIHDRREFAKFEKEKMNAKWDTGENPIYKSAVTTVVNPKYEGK
Chain of Integrin beta-1 (Homo sapiens) + Integrin alpha-4 (Homo sapiens) (P13612 whole entry, looked up): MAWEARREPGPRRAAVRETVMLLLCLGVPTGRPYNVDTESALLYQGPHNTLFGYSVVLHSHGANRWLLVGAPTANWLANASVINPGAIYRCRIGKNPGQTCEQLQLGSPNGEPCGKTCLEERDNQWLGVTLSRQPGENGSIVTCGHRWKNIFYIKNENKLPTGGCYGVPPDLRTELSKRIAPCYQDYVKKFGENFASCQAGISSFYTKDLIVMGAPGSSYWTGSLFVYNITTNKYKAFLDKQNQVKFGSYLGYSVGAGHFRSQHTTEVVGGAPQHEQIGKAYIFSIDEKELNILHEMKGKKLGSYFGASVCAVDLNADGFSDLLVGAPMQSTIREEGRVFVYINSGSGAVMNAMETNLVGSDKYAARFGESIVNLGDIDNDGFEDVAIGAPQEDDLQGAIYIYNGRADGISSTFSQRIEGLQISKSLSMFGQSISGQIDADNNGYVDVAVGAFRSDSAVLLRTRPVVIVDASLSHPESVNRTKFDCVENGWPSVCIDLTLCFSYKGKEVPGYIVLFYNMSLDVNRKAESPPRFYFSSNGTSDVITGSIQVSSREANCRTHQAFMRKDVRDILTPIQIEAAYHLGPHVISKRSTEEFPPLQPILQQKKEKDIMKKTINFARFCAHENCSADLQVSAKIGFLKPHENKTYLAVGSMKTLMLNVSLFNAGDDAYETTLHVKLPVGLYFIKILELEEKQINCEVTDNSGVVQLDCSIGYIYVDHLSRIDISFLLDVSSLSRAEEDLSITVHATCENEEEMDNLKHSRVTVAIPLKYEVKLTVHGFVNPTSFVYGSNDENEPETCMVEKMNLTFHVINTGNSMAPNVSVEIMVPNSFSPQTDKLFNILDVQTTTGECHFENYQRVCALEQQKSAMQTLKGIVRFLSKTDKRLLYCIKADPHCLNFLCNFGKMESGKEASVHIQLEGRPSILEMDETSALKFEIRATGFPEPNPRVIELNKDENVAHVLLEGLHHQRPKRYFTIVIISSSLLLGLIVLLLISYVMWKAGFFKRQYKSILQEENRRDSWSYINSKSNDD
Chain of ATP-binding cassette sub-family B member 6 (Homo sapiens) (Q9NP58 whole entry, looked up): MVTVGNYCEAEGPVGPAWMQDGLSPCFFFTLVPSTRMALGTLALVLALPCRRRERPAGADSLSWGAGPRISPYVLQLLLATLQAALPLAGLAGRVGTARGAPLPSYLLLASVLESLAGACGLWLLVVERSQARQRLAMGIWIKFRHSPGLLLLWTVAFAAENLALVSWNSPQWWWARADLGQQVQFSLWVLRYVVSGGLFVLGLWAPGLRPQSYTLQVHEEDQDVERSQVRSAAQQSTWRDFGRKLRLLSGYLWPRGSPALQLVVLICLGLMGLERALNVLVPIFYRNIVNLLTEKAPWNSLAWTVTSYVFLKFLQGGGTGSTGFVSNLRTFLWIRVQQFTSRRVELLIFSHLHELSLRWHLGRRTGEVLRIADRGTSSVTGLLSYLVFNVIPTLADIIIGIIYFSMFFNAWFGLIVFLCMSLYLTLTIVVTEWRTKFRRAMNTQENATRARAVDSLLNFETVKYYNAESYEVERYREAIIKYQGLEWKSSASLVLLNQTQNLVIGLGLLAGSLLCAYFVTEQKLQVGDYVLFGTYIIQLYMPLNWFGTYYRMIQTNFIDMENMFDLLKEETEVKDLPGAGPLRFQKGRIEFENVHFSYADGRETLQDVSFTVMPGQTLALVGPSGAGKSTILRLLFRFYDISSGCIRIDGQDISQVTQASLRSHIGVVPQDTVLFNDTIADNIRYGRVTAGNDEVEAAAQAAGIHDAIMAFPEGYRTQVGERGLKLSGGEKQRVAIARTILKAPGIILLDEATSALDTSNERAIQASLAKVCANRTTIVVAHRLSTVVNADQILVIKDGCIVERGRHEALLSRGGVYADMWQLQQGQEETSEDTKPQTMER
Chain of AP-2 complex subunit beta (Homo sapiens) (P63010 whole entry, looked up, the tested form may be a part, one chain of several): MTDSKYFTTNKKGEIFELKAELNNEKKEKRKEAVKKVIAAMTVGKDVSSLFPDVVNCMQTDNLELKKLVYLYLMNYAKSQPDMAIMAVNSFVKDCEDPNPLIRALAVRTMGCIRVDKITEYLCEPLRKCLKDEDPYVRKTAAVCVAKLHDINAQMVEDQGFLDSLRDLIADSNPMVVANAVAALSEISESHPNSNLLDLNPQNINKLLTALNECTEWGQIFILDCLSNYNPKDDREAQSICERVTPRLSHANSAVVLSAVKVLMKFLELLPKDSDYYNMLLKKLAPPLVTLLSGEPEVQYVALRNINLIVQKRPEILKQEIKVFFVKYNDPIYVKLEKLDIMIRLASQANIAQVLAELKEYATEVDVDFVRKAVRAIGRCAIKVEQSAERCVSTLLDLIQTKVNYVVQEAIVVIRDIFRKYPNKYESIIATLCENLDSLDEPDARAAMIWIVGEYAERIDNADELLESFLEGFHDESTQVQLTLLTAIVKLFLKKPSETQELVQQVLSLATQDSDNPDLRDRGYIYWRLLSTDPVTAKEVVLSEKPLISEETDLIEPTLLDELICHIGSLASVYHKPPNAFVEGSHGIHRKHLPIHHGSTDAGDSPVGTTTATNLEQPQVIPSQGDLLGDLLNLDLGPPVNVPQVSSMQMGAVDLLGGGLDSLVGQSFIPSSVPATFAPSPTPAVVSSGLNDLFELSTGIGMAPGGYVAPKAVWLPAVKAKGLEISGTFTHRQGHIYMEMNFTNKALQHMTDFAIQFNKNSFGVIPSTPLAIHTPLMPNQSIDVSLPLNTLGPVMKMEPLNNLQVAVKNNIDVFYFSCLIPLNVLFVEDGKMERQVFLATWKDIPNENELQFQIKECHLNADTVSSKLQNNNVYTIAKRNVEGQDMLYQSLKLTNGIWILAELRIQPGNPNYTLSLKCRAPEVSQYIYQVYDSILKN
Chain of Beta-2 adrenergic receptor (Homo sapiens) (P07550 whole entry, looked up): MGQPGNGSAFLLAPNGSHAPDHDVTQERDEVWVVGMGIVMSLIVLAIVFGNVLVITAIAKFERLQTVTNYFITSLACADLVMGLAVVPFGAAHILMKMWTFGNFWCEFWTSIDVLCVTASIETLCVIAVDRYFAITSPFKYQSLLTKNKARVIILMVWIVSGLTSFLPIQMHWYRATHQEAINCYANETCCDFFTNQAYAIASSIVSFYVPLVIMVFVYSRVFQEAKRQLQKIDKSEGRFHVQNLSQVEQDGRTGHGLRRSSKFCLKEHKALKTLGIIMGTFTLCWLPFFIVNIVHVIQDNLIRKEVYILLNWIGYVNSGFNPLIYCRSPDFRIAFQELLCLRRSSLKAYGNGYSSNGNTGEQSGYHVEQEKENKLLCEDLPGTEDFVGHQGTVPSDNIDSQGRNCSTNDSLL

With `c1ccc(CN(CC2=NCCN2)c2ccccc2)cc1`, the percent of DMSO control GFP in [1] was 87.8% (inactive). The GFP response vs DMSO was 138% (inactive) in [2] and 78.7% (inactive) in assay [4]. The percent response of DMSO control in assay [3] is 101% (inactive). Besides, the GFP response, % of DMSO in assay [5] is 84.3% (inactive). Besides, in assay [6], the double positive events was 64.5% and 68.1%. Further, the vesicle binding response in [6] is 273% (inactive) and 176% (inactive). Moreover, the inhibition in [7] was -56.6% (inactive) and -2.27% (inactive); in assay [11], 0.2% (inactive) and -12.4% (inactive); in [15] it was -5% (inactive) and 12% (inactive). Further, the superoxide response (% of plate) in assay [8] is 93.5% (inactive) and 98.7% (inactive). In addition, the aptamer binding inhibition in assay [9] was 1% (inactive) and 2% (inactive). The response in assay [10] is 7.43% (inactive) and -2.34% (inactive); in assay [12], -4.75% (inactive) and 1.48% (inactive). The binding (% of control) in assay [13] is 111% (inactive) and 102% (inactive). In assay [14], the efflux inhibition (fraction of control) is -0.35 (inactive) and -0.31 (inactive). Also, in assay [16], the differentiation response is 15.6% (inactive) and -8.19% (inactive).

For `CCN(CCCCOC(=O)c1ccc(OC)c(OC)c1)C(C)Cc1ccc(OC)cc1` (centres undefined), the percent of DMSO control GFP in assay [1] is 102% (inactive). Besides, the GFP response vs DMSO in assay [2] was 99.6% (inactive); in assay [4], 104% (inactive). Moreover, the percent response of DMSO control in assay [3] is 102% (inactive). Moreover, in assay [5], the GFP response, % of DMSO was 117% (inactive). Further, the double positive events in assay [6] came to 62.7%. For the same molecule, in [6], the vesicle binding response was 194% (inactive). Moreover, the inhibition in assay [7] is 22.7% (inactive); in assay [11] it was 3.32% (inactive); in assay [15], 6% (inactive). Also, the superoxide response (% of plate) in assay [8] is 103% (inactive). In addition, the aptamer binding inhibition in [9] is 4% (inactive). Moreover, the response in assay [10] is -26.8% (inactive); in [12], 0.12% (inactive). Further, in assay [13], the binding (% of control) is 103% (inactive). The efflux inhibition (fraction of control) in assay [14] is -0.09 (inactive). Besides, the differentiation response in assay [16] was -5.97% (inactive).

For `COc1cc2c3c(c1)C(C)CC(C)(C)N3C(=O)C2=O` (centres undefined), the percent of DMSO control GFP in [1] was 92.4% (inactive). The GFP response vs DMSO was 122% (inactive) in [2] and 79.2% (inactive) in assay [4]. The percent response of DMSO control in assay [3] is 110% (inactive). For the same molecule, the GFP response, % of DMSO in assay [5] was 94.7% (inactive). Besides, the double positive events in assay [6] was determined as 58.1%. In addition, in [6], the vesicle binding response is 199% (inactive). Also, the inhibition is 15.2% (inactive) in assay [7], 0.2% (inactive) in assay [11] and 12% (inactive) in assay [15]. In [8], the superoxide response (% of plate) was 99% (inactive). Also, the aptamer binding inhibition in assay [9] was 89% (active). Besides, the response is 2.87% (inactive) in [10] and 1.61% (inactive) in [12]. Besides, in assay [13], the binding (% of control) is 105% (inactive). In addition, the efflux inhibition (fraction of control) in [14] is 0.37 (inactive). Further, the differentiation response in assay [16] is 1.64% (inactive).

In the case of `O=C(Nc1ccc(F)c([N+](=O)[O-])c1)c1ccc2c(c1)OCCO2`, the percent of DMSO control GFP in assay [1] is 106% (inactive). Also, the figures for the GFP response vs DMSO in [2] and in assay [4] were 103% (inactive) and 108% (inactive), respectively. Further, the percent response of DMSO control in assay [3] is 104% (inactive). For the same molecule, the GFP response, % of DMSO in assay [5] was 100% (inactive). Besides, the double positive events in [6] amounted to 63%. The vesicle binding response in [6] is 5830% (inactive). For the same molecule, the inhibition in assay [7] is -1.49% (inactive); in assay [11], -13.5% (inactive); in assay [15], 15% (inactive). Further, the superoxide response (% of plate) in [8] was 94% (inactive). Besides, the aptamer binding inhibition in assay [9] was 2% (inactive). Further, the response is 1.51% (inactive) in assay [10] and 3.69% (inactive) in assay [12]. For the same molecule, the binding (% of control) in assay [13] is 92.4% (inactive). Further, in assay [14], the efflux inhibition (fraction of control) was -0.01 (inactive). Moreover, in assay [16], the differentiation response is 5.13% (inactive).

On to `CC[N+]1(C)CC2CCC(C)(C1)C2(C)C` (centres undefined), for which the percent of DMSO control GFP in assay [1] was 106% (inactive). In addition, the GFP response vs DMSO in assay [2] was 104% (inactive); in [4], 96.5% (inactive). The percent response of DMSO control in assay [3] was 101% (inactive). Moreover, in assay [5], the GFP response, % of DMSO is 97.4% (inactive). Also, in assay [6], the double positive events was found to be 59.7%. Further, the vesicle binding response in assay [6] was 193% (inactive). For the same molecule, the inhibition was 11.9% (inactive) in [7], 11.5% (inactive) in assay [11] and 7% (inactive) in assay [15]. Moreover, in assay [8], the superoxide response (% of plate) was 103% (inactive). Besides, in [9], the aptamer binding inhibition was 5% (inactive). In addition, the response in [10] was 5% (inactive); in assay [12] it was -4.32% (inactive). The binding (% of control) in [13] is 98% (inactive). The efflux inhibition (fraction of control) in [14] was -0.06 (inactive). Also, the differentiation response in assay [16] is -21.6% (inactive).

In the case of `NC(=O)c1cnccn1`, the percent of DMSO control GFP in assay [1] is 101% (inactive). The GFP response vs DMSO in assay [2] and in [4] was 110% (inactive) in each case. In [3], the percent response of DMSO control was 92.5% (inactive). Further, the GFP response, % of DMSO in assay [5] was 111% (inactive). This molecule registered a double positive events in assay [6] of 60.5%. Also, in assay [6], the vesicle binding response was 240% (inactive). The inhibition in assay [7] was 10.8% (inactive); in assay [11], -9.13% (inactive); in assay [15] it was 2% (inactive). Moreover, the superoxide response (% of plate) in assay [8] is 102% (inactive). The aptamer binding inhibition in assay [9] was 9% (inactive). The response in assay [10] was -6.65% (inactive); in assay [12], 11.1% (inactive). In addition, the binding (% of control) in [13] is 102% (inactive). In addition, the efflux inhibition (fraction of control) in assay [14] is -0.09 (inactive). In assay [16], the differentiation response is 25.6% (inactive).

In the case of `CCOc1ncnc2c1[nH]c1ccccc12`, in assay [1], the percent of DMSO control GFP was 99.7% (inactive). The results for the GFP response vs DMSO in assay [2] and in assay [4] were 98.5% (inactive) and 88% (inactive), respectively. The percent response of DMSO control in assay [3] was 104% (inactive). Moreover, the GFP response, % of DMSO in assay [5] was 85.7% (inactive). In assay [6], this molecule returned a double positive events of 52.2%. Besides, the vesicle binding response in assay [6] was 354% (inactive). Further, the inhibition was -8.62% (inactive) in [7], -7.64% (inactive) in assay [11] and 8% (inactive) in assay [15]. Also, the superoxide response (% of plate) in [8] is 101% (inactive). Besides, the aptamer binding inhibition in assay [9] is 4% (inactive). For the same molecule, the response was 14.8% (inactive) in [10] and 19.2% (active) in assay [12]. Moreover, the binding (% of control) in assay [13] was 98.9% (inactive). Moreover, in [14], the efflux inhibition (fraction of control) was 0.01 (inactive). Also, the differentiation response in [16] was -31.2% (inactive).

The values are drawn from PubChem BioAssay.
